From PubChem BioAssay come the findings set out here.

As usually defined, the inhibition is the change of the read-out against control, counted positive when it falls. What is called IC50 is the midpoint of a concentration-inhibition curve.

A short description of test [1]: apoptosome-driven caspase-3 activation blockers – biochemical, fluorescence, DEVD-Rh110, 20 µM, confirmation (AID 504614;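 active = mean inhibition of at least 40% at 20 µM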;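 also: plate controls were DMSO wells for no effect and DEVD-CHO caspase inhibitor control wells for full effect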). Conditions: reconstituted apoptosome, caspase-3 DEVD-Rh110 fluorescence; at 20 µM; stronger effect = higher value.
The nature of test [2]: detection-step artefacts after completed caspase reaction – biochemical, fluorescence, Rh110, 20 µM, artefact control for Apaf-1 inhibitor project, confirmation (AID 504615). The note with it: quenched caspase reaction, at 20 µM, stronger effect = higher value.
Test [3] can be described thus: fluorescence interference of Apaf-1 inhibitor hits, dose response, artefact control for Apaf-1 inhibitor project (AID 588538; call rule not given here). The note with it: fluorescence interference counterscreen, Apaf-1 assay format. On the technique in general: The purpose of a counterscreen is to sort out artefacts and off-target activity.
Test [4] is described as follows: Brca1-Bard1 BiLC signal decrease – luminescence, single concentration, counter-screen for Mdm2/MdmX interaction inhibitor project, confirmation (AID 504668; call rule not given here). The note with it: Brca1/Bard1 bimolecular luciferase complementation counterscreen, at 8 µM, stronger effect = higher value.
The nature of test [5]: inhibition of PEG-3 promoter luciferase signal – cell-based, HeLa, luciferase reporter, single concentration, confirmation (AID 602417;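 active = at 20 µM dose, 40% or more inhibition averaged across four replicates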). The note with it: HeLa PEG-Prom luciferase reporter, luminescence, overnight; at 20 µM; stronger effect = higher value.
Test [6] deals with PEG-3 (UniProt Q6IN02). In words: inhibition of PEG-3 promoter-driven reporter – cell-based, HeLa, luciferase, CREF/GAPDH counter-screen panel, dose response (AID 624167). The note with it: CREF/GAPDH counter-screens; HeLa PEG-Prom luciferase reporter, overnight, run 1, dose range 1, at 100 µM (top of the series) unless noted.
Sequence of PEG-3 (Q6IN02 whole entry, looked up): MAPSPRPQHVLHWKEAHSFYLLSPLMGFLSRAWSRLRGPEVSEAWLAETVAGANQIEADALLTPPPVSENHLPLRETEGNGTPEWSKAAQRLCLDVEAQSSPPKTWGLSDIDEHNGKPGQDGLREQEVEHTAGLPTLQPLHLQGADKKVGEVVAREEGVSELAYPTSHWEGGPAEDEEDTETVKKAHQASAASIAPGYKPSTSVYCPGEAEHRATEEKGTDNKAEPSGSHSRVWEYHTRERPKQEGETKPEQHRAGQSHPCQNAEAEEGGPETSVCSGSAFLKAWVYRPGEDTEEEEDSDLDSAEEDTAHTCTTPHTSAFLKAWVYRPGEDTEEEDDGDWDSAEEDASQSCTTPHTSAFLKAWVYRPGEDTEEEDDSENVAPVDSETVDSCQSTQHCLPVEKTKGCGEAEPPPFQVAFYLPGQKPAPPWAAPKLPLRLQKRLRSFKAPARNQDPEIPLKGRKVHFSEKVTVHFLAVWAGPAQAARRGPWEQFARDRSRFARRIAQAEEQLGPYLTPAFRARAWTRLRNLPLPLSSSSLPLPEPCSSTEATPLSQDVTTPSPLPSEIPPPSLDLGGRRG
Test [7] addresses PEG-3 (UniProt Q6IN02). Described as above. The note with it: CREF/GAPDH counter-screens; HeLa PEG-Prom luciferase reporter, overnight, run 2, dose range 1, at 100 µM (top of the series) unless noted.
The nature of test [8]: HIF-2a driven luciferase blockers, single dose – luminescence, 786-0 RCC cells, confirmation (AID 651580;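 active = mean inhibition across four replicates of at least 40 percent at the single tested concentration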). The note with it: HIF-2a luciferase reporter luminescence, overnight, at 18.8 µM, stronger effect = higher value.
Test [9] is described as follows: HIF-1a luciferase reporter signal reduction – MiaPaCa-2 cells, single concentration, counter-screen for HIF-2a inhibitor project, confirmation (AID 651589;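 active = mean inhibition of the reporter signal across four replicates at the single tested dose of 50% or more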). Conditions: MiaPaCa-2 HIF-1a luciferase reporter, desferoxamine, overnight; at 18.8 µM; stronger effect = higher value. (In general: In a reporter assay the amount or activity of a reporter protein is the signal.)
Test [10] deals with COP9 signalosome complex subunit 5 (Homo sapiens) (UniProt Q92905). In words: blockers of CSN-driven cullin deneddylation – biochemical, fluorescence polarization, single concentration, SCF-Nedd8OG substrate, confirmation (AID 720654; in the data active = inhibition above about 50%;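 also: 0% = DMSO with enzyme and 100% = no enzyme wells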). The note with it: Csn5 deneddylation of SCF-Nedd8OG, 90 min, at 16.6 µM, stronger effect = higher value. On the technique in general: In fluorescence polarisation assays a small probe gives low polarisation when free and higher when bound to something large.
Sequence of COP9 signalosome complex subunit 5 (Homo sapiens) (Q92905 whole entry, looked up, one chain of several): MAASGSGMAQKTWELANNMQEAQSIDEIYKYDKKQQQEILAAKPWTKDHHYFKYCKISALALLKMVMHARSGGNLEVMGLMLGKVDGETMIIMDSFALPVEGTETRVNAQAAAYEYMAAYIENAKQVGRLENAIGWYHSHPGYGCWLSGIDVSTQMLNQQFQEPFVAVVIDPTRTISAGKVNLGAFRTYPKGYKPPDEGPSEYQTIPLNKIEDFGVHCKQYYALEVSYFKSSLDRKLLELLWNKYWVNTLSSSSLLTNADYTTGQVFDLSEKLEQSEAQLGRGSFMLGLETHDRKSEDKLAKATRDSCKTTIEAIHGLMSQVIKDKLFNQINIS

Test [11] has as its target 72 kDa type IV collagenase (Homo sapiens) (UniProt P08253). In words: human MMP-2 inhibitors, single-point check – biochemical, fluorescence, single concentration, counter-screen for CSN deneddylation inhibitor project, confirmation (AID 720655;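 active = corrected plate-normalized z-score of 5 or more, or -5 or less, or inhibition of 15% or more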;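 also: plate controls were DMSO wells with enzyme for no effect and buffer wells lacking MMP-2 for full effect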). The note with it: recombinant MMP-2, FRET substrate fluorescence, 60 min; at 16.6 µM.
Another test concerns the target Prothrombin (Bos taurus) (UniProt P00735). In words: thrombin cleavage blockers, FP readout – biochemical, fluorescence polarization, single concentration, counter-screen for CSN deneddylation inhibitor project, confirmation (AID 720656;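 active = inhibition at or above a set limit, with a fluorescence interference ratio between 0.5 and a set maximum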). Conditions: bovine thrombin cleavage of Ub4-pepOG, at 16.6 µM, stronger effect = higher value.
Test [12] has as its target Tumor necrosis factor receptor superfamily member 10B (Homo sapiens) (UniProt O14763). Kind of test: viability loss of caspase-8 NB7 cells with TRAIL – with/without TRAIL, luminescence panel, confirmation (AID 651596; in the data active = activity above about 50%). Conditions: NB7 neuroblastoma + caspase-8, TRAIL sensitization, NB7 Caspase-8, with TRAIL, mean of runs, at 10 µM, stronger effect = higher value.
Assay in test [13]: as above
The note with it: NB7 neuroblastoma + caspase-8, without TRAIL, NB7 Caspase-8, without TRAIL, mean of runs, at 10 µM.

Each structure is given as a SMILES string. This is one part of the list. Calls of active or inactive are those of the source.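 The calls were made as follows, unless noted: active = signal rise of 40% or more at 20 µM, treated as a fluorescence artifact; inactive = the rest.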 Some results are limits rather than exact numbers.

Sequence of Prothrombin (Bos taurus) (P00735 whole entry, looked up): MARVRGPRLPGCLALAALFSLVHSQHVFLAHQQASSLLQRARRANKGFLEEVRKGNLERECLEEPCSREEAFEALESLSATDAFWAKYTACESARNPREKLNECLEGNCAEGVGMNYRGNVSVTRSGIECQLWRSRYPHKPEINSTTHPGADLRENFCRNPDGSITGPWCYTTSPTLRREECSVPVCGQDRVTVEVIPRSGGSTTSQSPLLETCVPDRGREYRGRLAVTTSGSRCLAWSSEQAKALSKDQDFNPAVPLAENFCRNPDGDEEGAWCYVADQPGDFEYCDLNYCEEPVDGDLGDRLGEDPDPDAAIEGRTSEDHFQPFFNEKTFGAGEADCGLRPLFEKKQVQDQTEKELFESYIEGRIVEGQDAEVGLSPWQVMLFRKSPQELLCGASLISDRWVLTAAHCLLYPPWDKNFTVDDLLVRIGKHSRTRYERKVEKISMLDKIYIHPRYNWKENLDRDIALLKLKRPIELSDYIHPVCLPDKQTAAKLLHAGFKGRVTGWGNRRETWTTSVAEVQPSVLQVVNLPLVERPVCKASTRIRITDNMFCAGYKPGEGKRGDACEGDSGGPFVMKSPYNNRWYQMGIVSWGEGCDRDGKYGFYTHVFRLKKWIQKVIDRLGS
Sequence of 72 kDa type IV collagenase (Homo sapiens) (P08253 whole entry, looked up): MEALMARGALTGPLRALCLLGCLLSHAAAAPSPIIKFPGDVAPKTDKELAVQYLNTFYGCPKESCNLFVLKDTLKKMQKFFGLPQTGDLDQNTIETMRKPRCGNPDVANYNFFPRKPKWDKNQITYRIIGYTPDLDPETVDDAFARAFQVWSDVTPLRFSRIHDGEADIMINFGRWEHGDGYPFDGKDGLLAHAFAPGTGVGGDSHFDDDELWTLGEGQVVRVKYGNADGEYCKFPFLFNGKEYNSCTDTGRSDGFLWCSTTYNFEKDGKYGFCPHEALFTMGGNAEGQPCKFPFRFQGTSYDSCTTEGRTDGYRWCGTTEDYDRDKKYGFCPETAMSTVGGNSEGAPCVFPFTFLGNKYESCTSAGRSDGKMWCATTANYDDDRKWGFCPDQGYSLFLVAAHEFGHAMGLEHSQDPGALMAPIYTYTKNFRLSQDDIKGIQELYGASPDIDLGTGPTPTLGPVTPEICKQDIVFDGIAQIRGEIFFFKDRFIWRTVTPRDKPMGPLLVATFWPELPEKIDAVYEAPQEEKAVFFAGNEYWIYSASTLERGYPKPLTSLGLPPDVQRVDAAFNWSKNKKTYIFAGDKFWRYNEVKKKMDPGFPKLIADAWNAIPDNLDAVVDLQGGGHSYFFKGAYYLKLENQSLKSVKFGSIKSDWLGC
Sequence of Tumor necrosis factor receptor superfamily member 10B (Homo sapiens) (O14763 whole entry, looked up): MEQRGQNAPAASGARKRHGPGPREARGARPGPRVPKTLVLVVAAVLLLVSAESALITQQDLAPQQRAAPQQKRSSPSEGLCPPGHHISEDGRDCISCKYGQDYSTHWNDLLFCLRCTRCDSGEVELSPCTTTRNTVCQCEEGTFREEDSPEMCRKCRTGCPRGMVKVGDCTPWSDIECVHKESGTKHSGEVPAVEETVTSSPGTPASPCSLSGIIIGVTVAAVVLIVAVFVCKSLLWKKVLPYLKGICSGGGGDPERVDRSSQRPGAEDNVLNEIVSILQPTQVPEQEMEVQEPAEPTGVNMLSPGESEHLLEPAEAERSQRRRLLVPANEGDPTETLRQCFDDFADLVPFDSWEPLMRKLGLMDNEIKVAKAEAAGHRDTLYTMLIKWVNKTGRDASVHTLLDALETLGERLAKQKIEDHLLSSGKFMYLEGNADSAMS

On to `CCOC(=O)C1CCN(C(=O)c2cccc(S(=O)(=O)N(CC)c3ccccc3)c2)CC1`, for which the inhibition in [1] is 27.8% (inactive). The activation (fluorescence interference) in [2] was 5.38% (inactive).
Consider `CC(C)CC[n+]1ccn(C2=C([O-])c3ccccc3C(=O)/C2=N\S(=O)(=O)c2ccccc2)c1`, for which, in [1], the inhibition was 62.6% (active). For the same compound, in [2], the activation (fluorescence interference) was 5.73% (inactive). Besides, in test [3], the IC50 was > 100 µM (inactive).
For `CC(=O)Nc1ccc(Nc2cc(C)nc(Nc3ccc(NC(C)=O)cc3)n2)cc1`, the inhibition in test [1] was 10.4% (inactive). Further, in [2], the activation (fluorescence interference) was 4.46% (inactive).
On to `COc1ccc(N(CCC(=O)NCCc2ccccc2)S(=O)(=O)c2ccc(C)cc2C)cc1`, for which, in test [1], the inhibition is 35.9% (inactive). Besides, the activation (fluorescence interference) in [2] is 3.62% (inactive).
`COc1cccc(-c2sc3ccc(OC)cc3c2-c2ccc(OCCN3CCCCC3)cc2)c1`: the results for the inhibition in test [1] and in test [4] were 4.75% (inactive) and 32.7% (active), respectively. Further, in test [2], the activation (fluorescence interference) is 11.8% (inactive).
Regarding `CN(C)S(=O)(=O)c1ccc2oc(SCC(=O)Nc3ccccc3F)nc2c1`, the inhibition in [1] is 77.8% (active). Moreover, the activation (fluorescence interference) in [2] was 10.6% (inactive). In addition, the IC50 in [3] was > 100 µM (inactive).
Regarding `CCCCNC(=O)C(C)N(CCN(C)C)C(=O)CCCCCN1C(=O)NC(c2ccc(Cl)cc2)C(C(=O)OCc2ccccc2)=C1C` (stereo not drawn), the inhibition in [1] was 22.9% (inactive); in test [4] it was 27.8% (active); in test [5], 99.7% (active); with PEG-3 [6] it was 102%; with PEG-3 [7] it was 101%. For the same compound, the activation (fluorescence interference) in test [2] was -179% (inactive).
Turning to `O=S(=O)(Nc1ccc(O)c2ccccc12)c1ccc(OC(F)(F)F)cc1`, the inhibition in [1] is 21.3% (inactive). In test [2], the activation (fluorescence interference) was -2.71% (inactive).
On the same counts, the results for `O=C(CN1CCN(S(=O)(=O)c2ccc3ccccc3c2)CC1)NC(=O)NC1CCCCC1` are 26.3% (inactive) and 20% (inactive).
In the case of `COC1=C(N2CCOCC2)C(=O)c2ccccc2C1=O`, the inhibition in [1] is 29.1% (inactive). Further, the activation (fluorescence interference) in test [2] was 4% (inactive).
Take `Cc1ccc(-c2ccc(/C=N/NC(=O)CN3CCOCC3)o2)cc1[N+](=O)[O-]`: the inhibition in test [1] is 27.9% (inactive). Also, the activation (fluorescence interference) in [2] was -3.95% (inactive).
In the same order, the values of `CC(C)c1ccccc1OCC(O)CN(CC(O)COc1cccc2ccccc12)C(C)C` (stereo not drawn) are 16.9% (inactive) and 14.2% (inactive).
On the same counts, the results for `C[C@@H](CN1CCC[C@H]1CN1C(N)=NC[C@@H]1Cc1ccccc1)N1C[C@@H](Cc2ccccc2)N(CCCC2CCCC2)C1=N` are 11.8% (inactive) and 7.13% (inactive).
On the same counts, the results for `Cc1ccc(S(=O)(=O)N2CCN(C(=O)c3ccccc3-c3nc4ccccc4s3)CC2)c(C)c1` are 34.1% (inactive) and 4.66% (inactive).
For the compound `O=C1Nc2ccc([N+](=O)[O-])cc2C1=Nc1cccc(CO)c1`, the inhibition in [1] was 39.8% (inactive). For the same compound, the activation (fluorescence interference) in test [2] is -4.07% (inactive).
Consider `C=CCn1c(N)c(C(=O)OCC(C)C)c2nc3ccccc3nc21`, for which, in test [1], the inhibition was 19.4% (inactive). In addition, the activation (fluorescence interference) in test [2] is 12% (inactive).
In the same order, the values of `COc1ccc(-c2nc3cc(C)ccn3c2NC2CCCCC2)cc1SC1CCCCC1` are 15.6% (inactive) and -1.22% (inactive).
In the same order, the values of `Nc1ccc2nn(-c3ccc(Cl)cc3)nc2c1` are 35.8% (inactive) and 0.47% (inactive).
As for `CCOC(=O)N1CCC(c2cc(=O)n(-c3ccccc3)[nH]2)CC1`, in test [1], the inhibition was 32.4% (inactive). Moreover, the activation (fluorescence interference) in test [2] is 8.7% (inactive).
Consider `C/C(=N/NC(=O)CN(c1ccccc1)S(=O)(=O)c1ccccc1)c1ccccc1O`, for which the inhibition in [4] was 26.8% (active).
In the case of `O=C1N(c2ccccc2)C[C@@H]2C[C@@H](c3cc4ccccc4o3)N3CCC[C@@]123`, the inhibition in test [4] is 35.1% (active).
Turning to `CC1CCN(S(=O)(=O)c2ccc(C(=O)Nc3nnc(-c4ccco4)o3)cc2)CC1`, the inhibition in test [4] is 34.2% (active).
Same read-out and setting: for `CCN(CC)S(=O)(=O)c1ccc2c(c1)C(=NO)c1cc(S(=O)(=O)N(CC)CC)ccc1-2` the value was 23.7% (active).
As to `CN1CCN(CCCNC(=O)c2ccc(/C=C3\Oc4ccccc4N(Cc4ccc(Cl)cc4)C3=O)cc2)CC1`, the inhibition was 39.1% (inactive) in test [1]; -0.07% (inactive) in [8]; 106% (active) in test [9]; -18.2% (inactive) in test [10]; 11.2% (inactive) in test [11]; -9.75% (inactive) with Prothrombin (Bos taurus). Further, the activation (fluorescence interference) in test [2] is 6.39% (inactive). For the same compound, the figures for the activity in [12] and in [13] were 41.5% and 75%, respectively.
